Shown are actives, neighbours in structure and some others; about 14% of the full set was active somewhere.
Marburg entry inh: qHTS for inhibitors of binding or entry into cells for Marburg Virus | Marburg virus pseudotyped entry inhibition, cell reporter | Potency, µM (titrated, usually from 37.8 µM), most hits filed as inhibitors | 1.8% of 300,000 active; calls by dose curve; tested in HEK293 cells
Lassa entry inh: qHTS for Inhibitors of binding or entry into cells for Lassa Virus | Lassa virus pseudotype entry inhibition, cell reporter | Potency, µM (doses to about 37.9 µM), most hits filed as inhibitors | 1.2% of 300,000 active | AID 540256, 2011; calls by dose curve; tested in HEK293 cells; further: nearly all actives have a fitted effect of over 50% in size
Pf growth 48h: Primary qHTS for delayed death inhibitors of the malarial parasite plastid, 48 hour incubation | P. falciparum luciferase growth in erythrocytes, 48 h | Potency, µM (series often up to 28.7 µM), hits mostly inhibitors | 5.9% of 310,000 active | AID 504832, 2011
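Luciferase-expressing parasites in RBCs, 2% Hct / 0.1% parasitemia final; RPMI 1640 + 0.5% Albumax; 37 C, 5% CO2, one generation; luminescence read-out, lower signal = inhibition.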
HCMV antiviral: qHTS Assay for inhibitors of the human cytomegalovirus (HCMV); HFF cells, HCMV-luciferase reporter, 72 h; hits give low values; activity change, negative = inhibition, % at 57.5 µM; AID 1259415, 2018; 4.5% of 410,000 active; in the data active means activity change below about -60%; inconclusive means no clear call, values can overlap the other calls; inactive means above about -39%
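Two compound doses tested in HFFs infected with HCMV-luciferase, MOI 1 PFU/cell, 72 h at 37C. Lysate luminescence read with OneGlo; data normalized against buffer-only and 10uM Salinomycin inhibitor controls.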
HCV inh: qHTS Assay for Inhibitors of Hepatitis C Virus (HCV) | Huh7.5.1 HCVcc-Cre infection, luciferase reporter, 44 h | Potency, µM (highest dose often 41.8 µM), most hits filed as inhibitors | 3.4% of 340,000 active
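Antiviral activity was scored by luciferase reporter output from cells infected with HCVcc-Cre (~0.5 moi) in presence of compound, 44 h infection period, cells seeded 1,000/well 4 h prior.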
Pf growth 96h: Primary qHTS for delayed death inhibitors of the malarial parasite plastid, 96 hour incubation | P. falciparum luciferase reporter growth, 96 h | Potency, µM (titrated, usually from 28.7 µM), actives largely listed as inhibitors | 6.9% of 320,000 active
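Erythrocytes infected with luciferase-expressing P. falciparum were dispensed at 2% hematocrit and 0.05% parasitemia (final), then incubated with compounds 96 hours at 37 C in 5% CO2. Luminescence after detection reagent addition reported growth.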
Each line names hits and unclear results; the compound was inactive in the other large screens. Unless noted, the call rests on the fitted dose curve; in most records, active means well fitted inhibition curve with a large enough effect; inconclusive means small, poorly fitted or top-dose-only effect, or another doubt; inactive means no such curve, though single readings can be large or run the other way.

COc1cccc(/C=N/NC(=O)c2nnn(-c3nonc3N)c2-c2cccs2)c1	Pf growth 48h inconclusive, HCMV antiviral inconclusive (no result: Marburg entry inh, Lassa entry inh)
Cc1ccc(S(=O)(=O)N2CCCOC2CNC(=O)C(=O)NCCc2c[nH]c3ccccc23)cc1 (centres undefined)	Marburg entry inh inconclusive, Lassa entry inh inconclusive, Pf growth 48h inconclusive, HCMV antiviral -64, HCV inh inconclusive, Pf growth 96h 13µM
c1ccc2c(CSc3ncnc4nc[nH]c34)cccc2c1	Lassa entry inh inconclusive, Pf growth 48h inconclusive, HCMV antiviral -69, HCV inh inconclusive
COc1ccccc1C(=O)NCC(c1ccco1)N1CCc2ccccc21 (centres undefined)	Marburg entry inh inconclusive, Pf growth 48h 10µM, HCV inh inconclusive, Pf growth 96h 5.2µM
COc1ccc(C2CCCN2CC(O)COc2ccccc2C(C)C)cc1 (centres undefined)	Marburg entry inh inconclusive, Lassa entry inh inconclusive, Pf growth 48h 12µM, HCMV antiviral inconclusive, HCV inh inconclusive, Pf growth 96h 13µM
COc1ccc2c3c(c(=O)oc2c1)[C@H]1O[C@](c2ccsc2)(Cc2cc(C#N)ccc21)O3	none (no result: Lassa entry inh, Pf growth 48h, HCMV antiviral, HCV inh, Pf growth 96h)
COc1ccccc1C(=O)C1CCCN(C(=O)C2CCCC2)C1 (centres undefined)	Pf growth 96h inconclusive (no result: Marburg entry inh, Lassa entry inh)
CCOC(=O)C1=C(C)NC(=O)NC1c1ccc(-c2ccccc2F)o1 (centres undefined)	Lassa entry inh inconclusive, HCMV antiviral -61, HCV inh inconclusive
COc1ccc(-c2ccc(OC)c([C@H]3[C@H]4C=CC[C@@H](C)[C@@H]4C(=O)N3Cc3ccccc3)c2)cc1OC	Pf growth 48h inconclusive, Pf growth 96h inconclusive (no result: Marburg entry inh, Lassa entry inh)
COC(=O)NC(CCc1ccccc1)C(C(=O)OC)C(=O)OC (centres undefined)	Lassa entry inh inconclusive (no result: Pf growth 48h, HCMV antiviral, HCV inh, Pf growth 96h)
Clc1cccc(-n2ncc3c(NCCC4=CCCCC4)ncnc32)c1	none (no result: Marburg entry inh, Pf growth 48h, HCV inh, Pf growth 96h)
O=C(NC(=S)Nc1cccc2[nH]ncc12)c1ccccc1	Marburg entry inh inconclusive, HCMV antiviral -61.6
CC(C)=CCN1C(=O)[C@]2(O[C@H](COc3ccccc3)CC3=C2CCC3)c2ccccc21	none (no result: Lassa entry inh, Pf growth 48h, HCMV antiviral, HCV inh, Pf growth 96h)
Cc1noc(C)c1COc1ccc(C(=O)OCC(=O)Nc2ccc3c(c2)OCO3)cc1	none
COc1cc(Cl)c(C)cc1NC(=O)c1cnn(-c2ccc(C)cc2)c1-n1cccc1	none (no result: Marburg entry inh, Pf growth 48h, HCV inh, Pf growth 96h)
COc1ccc(OC)c(S(=O)(=O)N2CCCCC2C(=O)N2CCN(c3ccccn3)CC2)c1 (centres undefined)	Marburg entry inh inconclusive, Lassa entry inh inconclusive, Pf growth 48h 12µM
CC1=C(C(=O)OC2CCCCCCC2)C(c2ccc(O)cc2)NC(=O)N1 (centres undefined)	Lassa entry inh 2.6µM (no result: Pf growth 48h)
COCCCNC(=O)c1ccc(CS(=O)(=O)c2ccc(OC)cc2)o1	Pf growth 96h 10µM (no result: Marburg entry inh, Lassa entry inh)
OCCC1CN(Cc2cccc3nccnc23)CCN1C1CCCC1 (centres undefined)	Pf growth 96h 13.1µM
CC(SC1=Nc2ccccc2C2CC=NN12)C(=O)NC1(C#N)CCCCC1 (centres undefined)	Pf growth 48h inconclusive, HCV inh inconclusive, Pf growth 96h 8.3µM
CCCCNCCCOc1cccc(Cl)c1Cl	Marburg entry inh 15µM, Pf growth 96h inconclusive (no result: Pf growth 48h)
O=c1c2ccccc2nc(/C=C/c2cccc3ccccc23)n1-c1ccc(F)cc1F	none (no result: Marburg entry inh, Pf growth 48h, HCV inh, Pf growth 96h)
O=[N+]([O-])c1ccc(Sc2ccc(Cl)c(Cl)c2)nc1	HCV inh inconclusive
NC(=O)c1nn(-c2ccccc2)nc1NC(=O)CN1CCCC1	HCMV antiviral inconclusive
O=C(NCc1nnc(SCC(=O)N2CCCc3ccccc32)n1-c1ccccc1)c1cccc2ccccc12	Marburg entry inh inconclusive, Lassa entry inh inconclusive, Pf growth 48h inconclusive, HCV inh inconclusive, Pf growth 96h inconclusive
Cc1ccc(-c2nc(-c3ccccn3)no2)cc1	Marburg entry inh 1.12µM, Lassa entry inh 0.316µM, HCMV antiviral -90.6, HCV inh inconclusive (no result: Pf growth 96h)
CSc1ccc(C(=O)C2CCCN(C(=O)c3cccnc3SC)C2)cc1 (centres undefined)	Pf growth 48h inconclusive, HCV inh inconclusive (no result: Marburg entry inh, Lassa entry inh)
COc1ccccc1NS(=O)(=O)c1cc(C(=O)NCC(c2ccco2)N2CCCCC2)ccc1C (centres undefined)	Marburg entry inh inconclusive, Lassa entry inh inconclusive, Pf growth 48h 11.7µM, HCV inh inconclusive, Pf growth 96h 8.28µM
CCOC(=O)c1ccc(S(=O)(=O)Nc2ccc3cn[nH]c3c2)cc1	Lassa entry inh inconclusive, HCV inh 11.2µM
COCc1c(Br)c(C)nc2sc3c(=O)n(-c4cccc(Br)c4)nnc3c12	none (no result: Pf growth 48h, HCV inh, Pf growth 96h)
COc1ccc(NC(=O)c2cccc([N+](=O)[O-])c2)cc1	Lassa entry inh inconclusive, HCV inh inconclusive

High-throughput results: PubChem, National Center for Advancing Translational Sciences (NCATS)
